# Results: the antibiotic and cytotoxicity screens of Wong et al. (2023)
# Screen size: about 39,000 compounds; about 1,500 (3.8%) were called active. Many of the other results were omitted from the sample, so actives are more common in it than they were.
# System: HSkMC (human skeletal muscle cells)
# Experiment: cytotoxicity call (relative viability < 0.9)
# Settings: 10 µM
row,SMILES,cytotoxicity call
1,Cc1noc(C)c1NC(=O)N(C)C[C@H]1Oc2c(NC(=O)NC(C)C)cccc2C(=O)N([C@@H](C)CO)C[C@@H]1C,inactive
2,Cn1nnc2c(N3CCC(O)CC3)ncnc21,inactive
3,C[C@@H]1CCCCO[C@@H](CN(C)Cc2ccc(C(F)(F)F)cc2)[C@@H](C)CN([C@H](C)CO)C(=O)c2cc(NC(=O)Nc3ccc(C(F)(F)F)cc3)ccc2O1,inactive
4,C[C@@H]1CN([C@@H](C)CO)C(=O)c2cc(NS(C)(=O)=O)ccc2O[C@@H]1CN(C)S(=O)(=O)c1ccccc1,inactive
5,C[C@H]1CN([C@@H](C)CO)C(=O)Cc2cc(NC(=O)Nc3ccc(F)cc3)ccc2O[C@H]1CN(C)Cc1ccc(C(F)(F)F)cc1,active
6,COc1cccc(S(=O)(=O)N(C)C[C@H]2Oc3ncc(-c4cccc(C(=O)N(C)C)c4)cc3C(=O)N([C@@H](C)CO)C[C@@H]2C)c1,inactive
7,Cc1ccc(S(=O)(=O)N(C)C[C@H]2Oc3ccc(NC(=O)Nc4ccc(C(F)(F)F)cc4)cc3CC(=O)N([C@@H](C)CO)C[C@@H]2C)cc1,inactive
8,COC(=O)CCc1c(c/2[nH]c1/C=C/1\N=C(/C=C/3\N=C(/C=C/4\N/C(=C2)[C@]2(C)[C@H](C(=O)OC)C(=CC=C42)C(=O)OC)C(=C3C=C)C)C(=C1CCC(=O)O)C)C,active
9,Cc1ccc(S(N)(=O)=O)cc1,inactive
10,COc1c(-c2coc3cc4c(cc3c2=O)CC(O)C(C)(C)O4)ccc2c1C=CC(C)(C)O2 (configuration not stated),active
11,CC1(C)C(=O)C=CC2(C)C1CC(=O)C1(C)C2CCC2(C)C(c3ccoc3)OC(=O)C3OC321 (configuration not stated),inactive
12,COc1ccc2c3c([nH]c2c1)[C@H](CO)N(C[C@]13CCN(CC1)C(=O)Nc1ccccc1)C(=O)Nc1ccc(cc1)F,inactive
13,Cc1cc(-c2cc(OC(=O)c3ccccc3)ccc2Cl)cc2nnc(Nc3ccc(OCCN4CCCC4)cc3)nc12,active
14,C[C@@H]1CCCCO[C@H](CN(C)C(=O)NC2CCCCC2)[C@H](C)CN([C@H](C)CO)C(=O)c2cc(NC(=O)c3ccncc3)ccc2O1,inactive
15,C[C@@H]1CN([C@@H](C)CO)C(=O)c2cccc(NC(=O)C3CC3)c2O[C@@H]1CN(C)Cc1ccc(-c2ccccc2)cc1,inactive
16,Cc1ccc(S(=O)(=O)Nc2ccc3c(c2)CC(=O)N([C@H](C)CO)C[C@@H](C)[C@@H](CN(C)Cc2ccc(-c4ccccc4)cc2)O3)cc1,active
17,Cc1ccc(S(=O)(=O)N(C)C[C@H]2Oc3ccc(NC(=O)Nc4ccc(C(F)(F)F)cc4)cc3CC(=O)N([C@H](C)CO)C[C@H]2C)cc1,active
18,C[C@H]1CN([C@@H](C)CO)C(=O)Cc2cc(NC(=O)Nc3ccc4c(c3)OCO4)ccc2O[C@H]1CN(C)Cc1ccc(C(F)(F)F)cc1,inactive
19,O=C(C[C@@H]1CC[C@@H]2[C@H](COC[C@@H](O)CN2S(=O)(=O)c2ccc(F)cc2)O1)NCc1ccc(Cl)c(Cl)c1,inactive
20,C[C@@H]1CN([C@H](C)CO)C(=O)Cc2cc(NC(=O)Cc3ccccc3)ccc2O[C@H]1CN(C)C(=O)Nc1cccc2ccccc12,inactive
21,Cc1ccc(CSc2nnc(CCN)o2)cc1,inactive

row,SMILES,cytotoxicity call
1,C[C@H](CO)N1C[C@H](C)[C@H](CN(C)S(=O)(=O)c2ccc(F)cc2)Oc2ncc(C#CCN(C)C)cc2C1=O,inactive
2,CC(C)NC(=O)Nc1ccc2c(c1)CC(=O)N([C@@H](C)CO)C[C@@H](C)[C@H](CN(C)C(=O)NC1CCCCC1)O2,inactive
3,C[C@H](CO)N1C[C@H](C)[C@H](CN(C)Cc2ccccc2)Oc2ccc(NC(=O)Nc3ccc(C(F)(F)F)cc3)cc2CC1=O,active
4,O=C(NO)c1cn(-c2ccc(C[C@H]3C(=O)O[C@@H](Cc4ccccc4)[C@H]4[C@@H]5C=CCCC=C5CN43)cc2)nn1,inactive
5,C[C@@H]1CCCCO[C@@H](CN(C)C(=O)Nc2cccc3ccccc23)[C@@H](C)CN([C@@H](C)CO)C(=O)c2cc(NC(=O)C3CCCCC3)ccc2O1,active
6,C[C@H](CO)N1C[C@H](C)[C@@H](CN(C)Cc2ccc(Oc3ccccc3)cc2)Oc2ccc(NC(=O)Nc3ccc(F)cc3)cc2CC1=O,inactive
7,CO[C@H]1O[C@H](CO)[C@@H](OC(=O)Nc2ccc3c(c2)OCO3)[C@@H]2OC(=O)[C@H](Cc3cccc(Br)c3)C/C=C/C[C@@H](Cc3cccc(Br)c3)C(=O)O[C@@H]12,inactive
8,C[C@H](CO)N1C[C@H](C)[C@@H](CN(C)Cc2ccc(Oc3ccccc3)cc2)Oc2ccc(NC(=O)Nc3ccccc3)cc2C1=O,inactive
9,C[C@@H]1CN([C@H](C)CO)C(=O)c2cccc(NC(=O)Nc3cccc4ccccc34)c2O[C@@H]1CN(C)C(=O)NC1CCCCC1,inactive
10,C[C@@H]1CN([C@@H](C)CO)S(=O)(=O)c2ccc(Br)cc2O[C@H]1CN(C)S(=O)(=O)c1ccccc1,inactive
11,Nc1nc(=O)c2c(CCc3ccc(C(=O)NC(CCC(=O)[O-])C(=O)[O-])cc3)c[nH]c2[nH]1.[Na+].[Na+] (configuration not stated),inactive
12,CCN(CC)C(=S)SSC(=S)N(CC)CC,active
13,Cc1ccc(S(=O)(=O)Nc2ccc3c(c2)CC(=O)N([C@@H](C)CO)C[C@H](C)[C@H](CN(C)Cc2ccc(-c4ccccc4)cc2)O3)cc1,active
14,O=C(C[C@@H]1CC[C@H]2[C@@H](COC[C@@H](O)CN2S(=O)(=O)c2ccccc2)O1)NCCN1CCCC1,inactive
15,COc1ccc2c3c([nH]c2c1)[C@@H](CO)N(Cc1ccc(cc1)Cl)C[C@]13CCN(CCc2ccccc2)CC1,active
16,Cc1noc(C)c1NC(=O)N(C)C[C@H]1OCCCC[C@@H](C)Oc2ccc(NS(=O)(=O)c3ccccc3)cc2C(=O)N([C@H](C)CO)C[C@H]1C,inactive
17,Nc1ccccc1C(=O)N1CCOCC1,inactive
18,C[C@@H]1CCCCO[C@H](CN(C)S(=O)(=O)c2cn(C)cn2)[C@@H](C)CN([C@@H](C)CO)C(=O)c2cc(NC(=O)Nc3cccc4ccccc34)ccc2O1,inactive
19,CO[C@@H]1[C@H](O[P@@](=O)(S)OC[C@H]2O[C@@H](n3cnc4c(N)ncnc43)C[C@@H]2O)[C@@H](CO)O[C@H]1n1ccc(=O)[nH]c1=O,active
20,CO[C@H]1CN(C)C(=O)c2cc(NC(=O)Nc3ccc(Cl)cc3)ccc2OC[C@@H](C)N(C(=O)Nc2c(C)noc2C)C[C@H]1C,inactive
21,COc1ccc(CN(C)C[C@H]2Oc3c(NC(=O)Nc4ccc(C(F)(F)F)cc4)cccc3C(=O)N([C@H](C)CO)C[C@@H]2C)cc1,active
